# Several values for one entry are separate records, joined by “and”; a condition that tells them apart may be missing. Equal values may be shown once. About 83,000 compounds went through this panel and 20% of them were active in at least one assay; those are over-represented in the sample as a whole.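 Cells were grown in 96-well plates and exposed to the test compound at a single concentration for 48 hours; results are reported as percent growth, with values below 10 considered active.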 A number with no mark means an inactive call. Activity calls are given as the source filed them.
# Legend:
# Assay in all cases: NCI-60 one-dose screen, 48 h (100 = growth as untreated, 0 = no growth, -100 = all killed)
# Conditions in all cases: 10 µM unless noted
# SR leukemia = tested on: SR leukemia
# RPMI-8226 leukemia = tested on: RPMI-8226 leukemia
# OVCAR-8 ovarian = tested on: OVCAR-8 ovarian
# OVCAR-5 ovarian = tested on: OVCAR-5 ovarian
# OVCAR-4 ovarian = tested on: OVCAR-4 ovarian
# SK-OV-3 ovarian = tested on: SK-OV-3 ovarian
# IGROV1 ovarian = tested on: IGROV1 ovarian
# OVCAR-3 ovarian = tested on: OVCAR-3 ovarian
# HS 578T breast = tested on: HS 578T breast
# NCI/ADR-RES ovarian = tested on: NCI/ADR-RES ovarian
Structure (SMILES),growth (SR leukemia),growth (RPMI-8226 leukemia),growth (OVCAR-8 ovarian),growth (OVCAR-5 ovarian),growth (OVCAR-4 ovarian),growth (SK-OV-3 ovarian),growth (IGROV1 ovarian),growth (OVCAR-3 ovarian),growth (HS 578T breast),growth (NCI/ADR-RES ovarian)
CC1(C)C(N)=Nc2cc(OCCCN3Cc4ccc(OCCc5cn(CC(=O)N6CCC(CCN7CCCC7)CC6)nn5)cc4C3)c(OCC3CC3)cc21,115%,88.8%,92%,95%,94.6%,105%,101%,114%,97.2%,103%
OCc1cc(CN2CCCCC2)c(O)c2ncccc12,27%,71.9%,50.5%,59.1%,34.9%,49.4%,52.7%,45%,85.6%,8.71% (active)
COc1c(NC=O)c2c(c([N+](=O)[O-])c1OC)C(=O)OC2,86.9%,78% and 96.5%,101% and 109%,120% and 99.7%,103%,107% and 108%,103%,115%,109% and 86.8%,117% and 108%
COc1cc(/C=C(/c2ccccc2)[N+](=O)[O-])c(OC)c2c1OCO2,-18.9% (active),-19.7% (active),-1.64% (active),-36.7% (active),-25.9% (active),63%,-41.8% (active),-97.4% (active),31%,10.7%
CN1CCN(Cc2ccc(NC(=O)c3nc4ccc5[nH]ncc5c4c4c3CCCC4)cc2C(F)(F)F)CC1,-49.8% (active),-36.2% (active),-73.8% (active),37.1%,-39.7% (active),37%,-65.5% (active),-80.3% (active),-35.4% (active),-35.3% (active)
CC(=O)c1c(C)nc(SCC(=O)Nc2ccc(Cl)cc2)n1-c1ccc(Cl)cc1,90.6%,71.1%,89.3%,99.1%,102%,85.9%,97.9%,99.4%,79.4%,89.2%
O=C(CCl)N(O)c1ccc(/C=C/c2ccccc2)cc1,11%,72.7% and 65.9%,63.1% and 89.3%,109% and 119%,103% and 94.9%,101% and 105%,70.9% and 61.9%,98.7% and 81.9%,107% and 111%,86.3% and 89.1%
O=S(=O)(O)c1ccc(N=Nc2ccc(N=Nc3cccc4ccccc34)c(S(=O)(=O)O)c2)cc1,99.4%,108%,101%,103%,93.2%,85.4%,96.3%,103%,104%,103%
O=C1N=c2ccccc2=C1c1sc(=S)n(C2CC(=O)N(c3ccc(Cl)cc3)C2=O)c1O (stereo not given),36.5%,103%,98.6%,105%,103%,103%,101%,109%,98.1%,102%
O=C1CCCCN1CCCCC#Cc1cccc(C#Cc2cccnc2)c1,-46.3% (active),49.7%,89.2%,101%,93.8%,109%,79.4%,89.7%,88%,72.7%
C=C(C)[C@@H]1CC[C@]2(C)[C@H](CC(=O)N[C@H]3[C@@H]4C[C@](C)(C(=O)OC)CC[C@]4(C)CC[C@]32C)[C@@]1(C)CCC#N,41.8%,48.3%,78.7%,91.6%,76.7%,97.4%,95.2%,79.7%,93.4%,86.6%
Cn1ccnc1CN1CCSC(C(=O)Nc2ccccc2)C1 (stereo not given),96.8%,88.5%,95.5%,83.1%,90.7%,98.7%,94.5%,102%,95.9%,92.7%
CN(C)C1CCN(C(=O)c2ccc(NC(=O)Nc3ccc(-c4nc(N5CCOCC5)c5cccn5n4)cc3)cc2)CC1,8.47% (active),-20.8% (active),-0.587% (active),-0.314% (active),-26.9% (active),-30.8% (active),-26.4% (active),-12% (active),-32.6% (active),85.1%
CCCCC(NC(=O)CN1C(=O)/C(=C/C(C)=C/c2ccccc2)SC1=S)C(=O)O (stereo not given),115%,115%,102%,101%,101%,105%,102%,112%,102%,98%
CN1CCN(Cc2ccc(NC(=O)c3cccc(C#Cc4c(N)ncc5ccc(F)cc45)c3)cc2C(F)(F)F)CC1,-24.6% (active),-33.6% (active),-51.5% (active),-57.7% (active),-47.6% (active),6.69% (active),-42.4% (active),-57.4% (active),-37.9% (active),-44.7% (active)
CCCCCCNC(=O)Oc1ccc(/C(=C(/CC)Cc2ccccc2)c2ccc(OCCCN(C)C)cc2)cc1,-9.68% (active),75.2%,83.9%,90.5%,81.7%,88.2%,68.1%,95.3%,86.3%,72.2%
N=c1c2c(-c3ccccc3)c(-c3ccccc3)oc2ncn1NC(=O)c1cccnc1,77.7%,97.5%,97.7%,109%,101%,99.2%,95.7%,111%,103%,107%
COc1ccc(-c2cc3cnc4ccccc4c3oc2=O)cc1,74.6%,102%,105%,101%,103%,93.9%,106%,106%,100%,102%
Brc1ccc(/C=C(/C2=NCCN2)n2ccc3ccccc32)cc1,30.4%,86.1%,72.3%,72.9%,67.7%,82%,60.7%,77.6%,78.2%,65.9%
COC(=O)N/N=C/c1c[n+]([O-])c2ccccc2[n+]1[O-],93.4%,94.3%,90.8%,108%,103%,29.9%,102%,111%,126%,102%
COc1ccc(/C=N\Nc2nc(SCC(C)C)nc(-c3ccc(OC)cc3)c2C#N)cc1,50.3%,54.6%,39.2%,55.5%,-60.3% (active),-16.6% (active),-16.3% (active),9.64% (active),8.52% (active),42.2%
O=C(CCl)n1nnnc1Cc1ccccc1,93.5%,96.3%,91.1%,95.9%,105%,93.6%,107%,112%,121%,101%
Clc1cccc(Nc2ncnc3ccc(-c4cncc(-n5cnnn5)c4)cc23)c1,71.2%,35.5%,75.1%,65.2%,90.2%,-4.88% (active),26.1%,66.1%,67.2%,76.4%
O=C1OCC2=C1C(c1cccc(C(F)(F)F)c1)c1cc3c(cc1N2CCO)CCC3 (stereo not given),11.1%,17.9%,5.39% (active),36.1%,52.3%,5.48% (active),23.5%,-17.8% (active),28%,17.7%
Cc1ccc(C(=O)c2ccc(CC(=O)N=Nc3c(O)[nH]c4ccc(OC(F)(F)F)cc34)n2C)cc1,102%,102%,94%,100%,118%,96.9%,85.2%,117%,94.5%,92.4%
